Compound activity deposited in PubChem BioAssay by National Center for Advancing Translational Sciences (NCATS).
This is a sample that favours compounds with a hit; in the whole collection about 12% have one here.
Sm TGR inh – blocks Schistosoma mansoni thioredoxin glutathione reductase | Q962Y6 | purified TGR, DTNB reduction, TNB absorbance 405 nm | Potency, µM (doses to about 114 µM), usual class: inhibitors | 3% of 360,000 active | AID 485364; also: nearly all actives have a fitted effect of over 60% in size
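TGR 20 nM + NADPH 100 uM (dispensed conc.), cpd preinc 15 min RT; start with NADPH (500 uM addition) then DTNB (15 mM addition). Kinetic TNB absorbance, 405 nm filter. Four-parameter Hill fit across titration.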
Pf growth 48h – inhibits P. falciparum growth in the first generation, 48 h. P. falciparum luciferase growth in erythrocytes, 48 h. Potency, µM (highest dose often 28.7 µM), usual class: inhibitors. 5.9% of 310,000 active. AID 504832
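Luminescence readout; reporter = integrated firefly luciferase in P. falciparum. RBC culture at 2% hematocrit, 0.1% parasitemia final, 37 C/5% CO2; decreased signal taken as growth inhibition.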
SARS PLP yeast – inhibitors of SARS-CoV papain-like protease in yeast; S. cerevisiae expressing SARS-CoV PLpro, growth rescue; Potency, µM (doses to about 32.9 µM), hits mostly activators; 0.19% of 330,000 active; calls by dose curve; also: nearly all actives have a fitted effect of over 55% in size
Pf growth 96h – P. falciparum growth inhibition at 96 hours | Potency, µM (doses to about 28.7 µM), usual class: inhibitors | P. falciparum luciferase reporter growth, 96 h | 6.9% of 320,000 active
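Plates of compound plus infected erythrocytes (2% hematocrit, 0.05% parasitemia final) incubate 96 hours, 37 C, 5% CO2. Detection reagent added; reduced luminescence from the parasites' luciferase reporter flags inhibition.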
A number is an active result; - = inactive; ? = inconclusive; . = no result shown. Unless noted, calls follow the shape of the dose curve; as a rule, active = well fitted curve in the direction sought with a large enough effect; inconclusive = small, poorly fitted or top-dose-only effect, or another doubt; inactive = no such curve, though single readings can be large; an effect the other way counts as inactive or inconclusive.

SMILES	Sm TGR inh	Pf growth 48h	SARS PLP yeast	Pf growth 96h
CCC(=O)N1CC2(CC(c3cccc(NC(=O)CC(c4ccccc4)c4ccccc4)c3)=NO2)C[C@H]1C(N)=O (some centres undefined)	-	-	-	-
COc1cccc(NC(=O)Cn2cc(C(=O)c3ccco3)c3ccccc32)c1	-	.	.	.
COc1ccc(CCNC(=O)/C=C/c2ccc(S(=O)(=O)N3CCOCC3)cc2)cc1	-	-	-	?
CC(C)N1C(=O)CC(Nc2ccc(N3CCOCC3)cc2)C1=O (centres undefined)	35µM	.	-	-
COc1ccc(-n2nc(C(=O)NCC(=O)N3CCN(C)CC3)c3ccccc3c2=O)cc1	-	-	-	-
CN1C(=O)C(CC(=O)Nc2ccc(Cl)cc2)N(Cc2ccco2)C1=S (centres undefined)	10µM	?	-	-
CCCN(CCC)CCN1C(=O)C2C(C(=O)Nc3cccc(SC)c3)C3C=CC2(O3)C1C(=O)NC1CCCCC1 (centres undefined)	-	3.7µM	-	-
COc1cccc(CNC(=O)CCn2cnc3ccccc3c2=O)c1	-	.	.	.
COc1cccc(CN2CCNC(=O)C2CC(=O)N2CCCCO2)c1OC (centres undefined)	.	-	-	-
O=c1cc(OCc2ccccc2)cc[nH]1	-	-	-	-
CC(C)c1ccc(N(C(=O)c2snc(C(N)=O)c2N)C(C(=O)NCC2CCCO2)c2ccc(N(C)C)cc2)cc1 (centres undefined)	-	?	?	-
O=C(Nc1ccc(N2CCN(c3ccc(C(F)(F)F)cn3)CC2)nc1)c1cccs1	-	?	-	?
Cc1ccc(N(C)S(=O)(=O)c2ccc3c(c2)NC(=O)C(C)S3)cc1 (centres undefined)	-	3.3µM	-	?
O=C(O)c1ccccc1-c1ccc(/C=c2\sc3nc4cc(Br)cnc4n3c2=O)o1	?	-	-	-
COc1cccc(N2CCN(C(=O)c3cc4c(=O)n(Cc5ccco5)ccc4nc3C)CC2)c1	10µM	.	.	.
Cc1cc(C)cc(NC(=O)CCc2ccc(C)o2)c1	-	-	-	-
O=C(NCCc1ccc(Cl)cc1)c1nnc(Cc2ccc(F)cc2)o1	-	.	.	.
COc1cc2c(cc1OC)C(c1cccs1)N(C(=S)NC(C)C)CC2 (centres undefined)	-	2.6µM	-	?
CC(NC(=O)c1ccccc1OC(F)F)c1ccc(-n2ccnc2)cc1 (centres undefined)	-	?	-	12µM
CCCCn1c(=N)n(CC(O)COc2cccc(C)c2)c2ccccc21 (centres undefined)	-	7.4µM	-	?
COc1cccc(NC(=O)CN(C)C(C)C(=O)Nc2ccc(S(=O)(=O)N3CCCC3)cc2)c1 (centres undefined)	-	9.3µM	-	4.7µM
Cc1c(CNC2CCC(C)CC2)c(C(=O)O)c(C)n1Cc1ccc(Cl)cc1 (centres undefined)	-	.	.	.
COC(=O)C1=C(c2c(C)noc2C)C[C@@H]2CC[C@H]1N2C(=O)N1CCOCC1	50.1µM	-	-	-
Cc1occc1-c1nnc(SCC(=O)N2CCCc3ccccc32)n1Cc1ccco1	40µM	?	-	?
NC(=O)[C@H]1CC2(CC(c3cccc(NC(=O)COc4ccc(Cl)cc4)c3)=NO2)CN1C(=O)C(c1ccccc1)c1ccccc1 (some centres undefined)	-	13µM	-	?
SMILES	Sm TGR inh	Pf growth 48h	SARS PLP yeast	Pf growth 96h
Cc1cccc(NC(=O)c2ccc(Cl)c(S(=O)(=O)N3CCc4ccccc43)c2)n1	-	11.7µM	-	11.7µM
Clc1cnc(N/N=C/c2ccncc2)c(Cl)c1	-	-	-	-
CC(C)Oc1ccc(C(=O)Nc2ccc(N3CCN(C(=O)c4ccco4)CC3)cc2)cc1	-	?	-	?
O=C(NCc1cccs1)c1ccc2c(c1)sc1nc(-c3ccccc3)cn12	-	.	.	.
O=C(COC(=O)CNC(=O)c1ccccc1)NC(=O)NC1CCCCC1	.	.	-	.
CC(=O)Nc1c(C)nn(-c2ccccc2)c1N1CCC(C(=O)Nc2ccc(F)cc2Cl)CC1	-	.	.	.
COC(=O)\C(C(C)=O)=C(/C=C/C=C/C=C/N(C)C)N(C)C	35µM	-	-	-
CCN(CC)CCCC(C)NC1=NCCCCC1 (centres undefined)	-	-	-	-
Cc1ccc(NC(=S)NC2CCCC2)cc1C	-	-	-	-
CN(C)CCCN(C(=O)c1ccc(N2C(=O)CCC2=O)cc1)c1nc2c(F)cccc2s1	-	-	-	-
Cc1cc(NC(=O)c2cccc(S(=O)(=O)N3CCCCCC3)c2)no1	-	.	?	8.28µM
CCN1CCN(Cc2cccc(Oc3ccccc3)c2)CC1	-	.	-	-
COc1ccc(CCNCC(O)c2ccccc2)cc1 (centres undefined)	-	9.28µM	-	?
Cc1ccccc1-n1nc2c(c1NC(=O)c1ccco1)CS(=O)(=O)C2	44.7µM	-	-	-
COc1ccc([C@H]2CC(=O)C=C(c3ccc(Cl)c(F)c3)C2)cc1	-	-	-	-
O=C(Nc1nc(-c2ccc(Cl)s2)cs1)c1ccncc1	-	-	-	10.4µM
COc1ccc(NC(=O)c2ccc(=O)oc2)cc1	44.7µM	-	-	?
Cc1ccc(NC(=O)CSCC(=O)NNC(=O)c2nn(C)c(=O)c3ccccc23)cc1	-	-	-	-
CC[C@H](C)[C@@H](C(=O)NCCCCCCCCCCC(=O)N1CCN(C(=O)OC(C)(C)C)CC1)n1cc(CCCCN=C(NC(=O)OC(C)(C)C)NC(=O)OC(C)(C)C)nn1	-	1.2µM	-	1.9µM
CC/C=C/C(=O)N1CC2(CC(c3cccc(NC(=O)COc4ccc(Cl)cc4)c3)=NO2)C[C@H]1C(N)=O (some centres undefined)	?	10µM	-	4.7µM
O=S(NCc1ccco1)C12CC3CC(CC(C3)C1)C2 (centres undefined)	22µM	-	-	-
Cn1c2c(c(=O)n(C)c1=O)C(c1cc3c(cc1Br)OCO3)CC(=O)N2 (centres undefined)	-	-	-	9.28µM
CN1CCN(C2Cc3ccccc3Sc3ccc(Cl)cc32)CC1 (centres undefined)	-	13.1µM	.	16.9µM
CC1CC(=O)Nc2ccccc2N1C(=O)CSc1ncnc2sccc12 (centres undefined)	-	?	-	?
COc1ccc(NS(=O)(=O)c2ccc(C)c(C(=O)N3CC(C)OC(C)C3)c2)cc1 (centres undefined)	-	-	-	-
O=C(Cc1ccc([N+](=O)[O-])cc1)Nc1ccc(O)cc1C(=O)O	-	-	-	5.2µM
CCOc1ccccc1CNCCc1ccc2c(c1)OCO2	?	-	-	?
Clc1ccc(C2=C3CCCCn4c(-c5ccccc5)c[n+](c43)C2)cc1	-	10.4µM	-	?
Cc1cc(C)c2nc(N(CCCN(C)C)C(=O)c3ccc4c(c3)CCCC4)sc2c1	-	7.4µM	-	?
Cc1ccc(NC(=O)C(=O)NCCN2CCN(Cc3ccc([N+](=O)[O-])cc3)CC2)cc1	-	-	-	0.465µM
